# Results with a measured potency or affinity are listed apart. A number with no mark means an inactive call. The rule behind the calls is not given here.
# Experiment: human cervical cancer cell viability loss – 24 h, plate reader, dry powder, cytotoxicity control, dose response (AID 686928)
# Conditions: HeLa cytotoxicity; series mostly up to 80 µM; activity change, negative = cytotoxicity: at the top concentration
row,Structure (SMILES),"activity change, negative = cytotoxicity"
1,CCn1nnnc1NC(C)c1ccc(N2CCCC2)cc1 (stereo not drawn),-0.569% [at 100 µM]
2,Cc1cccc(-n2cnc(=O)c3ccccc32)c1,-8.44%
3,COc1ccc(-c2nnc(NC(C)=O)o2)cc1,-0.903% [at 100 µM]
4,Cc1ccc2cc3c(NC(=O)c4cc5ccccc5o4)nn(C)c3nc2c1,-46.2% [at 100 µM]
5,O=C(Cc1ccc(-c2ccccc2)cc1)NC1COC1,7.64% [at 100 µM]
6,CCc1ccc2cc3c(NC(=O)c4ccco4)nn(C)c3nc2c1,-37.8%
7,Cc1ccc2cc3c(NC(=O)c4ccc(C)o4)nn(C)c3nc2c1,6.38% [at 100 µM]
8,O=C(Nc1nnc(-c2ccc3c(c2)CCCC3)o1)C1CCC1,-27%
9,O=C(Cc1ccc(-c2ccccc2)cc1)NC1CCC1,3.35% [at 100 µM]
10,O=c1ncn(-c2cccc(F)c2)c2ccccc12,1.9%
11,CCc1nc(=O)c2ccccc2n1-c1cccc(Cl)c1,-1.68%
12,Cc1ccc2cc3c(NC(=O)c4ccccn4)nn(C)c3nc2c1,10.8% [at 100 µM]
13,O=C(Nc1nnc(-c2cccnc2)o1)C1CCC1,10.1% [at 100 µM]
14,CCC(C)(C)C(=O)Nc1nnc(-c2ccc3c(c2)OCCO3)o1,-17.3%
15,Cc1ccc2c(c1)c(=O)ncn2-c1cccc(Cl)c1,0.664%
16,O=c1[nH]cnc2ccccc12,-6.67%
17,CCn1nnnc1NCc1ccc(C(C)C)cc1,-0.472% [at 100 µM]
18,O=c1ncn(-c2cccc(Cl)c2)c2ccc(Cl)cc12,-6.27%
19,O=c1nc(Cc2ccccc2)n(-c2cccc(Cl)c2)c2ccccc12,-5.09%

row,Structure (SMILES),"activity change, negative = cytotoxicity"
1,O=c1ncn(-c2ccc(Cl)c(Cl)c2)c2ccccc12,-5.87%
2,Cc1ccc2c(=O)ncn(-c3cccc(Cl)c3)c2c1,2.63%
3,Cn1nc(NC(=O)c2ccco2)c2cc3ccc(C(C)(C)C)cc3nc21,-74.1% [at 100 µM]
4,O=c1ncn(-c2ccc(F)c(Cl)c2)c2ccccc12,0.53%
5,CC(C)(C)OC(=O)N1CCC(C(=O)Nc2nnc(-c3ccc4c(c3)OCCO4)o2)CC1,5.35% [at 100 µM]
6,Cn1nc(NC(=O)c2ccco2)c2cc3ccccc3nc21,-0.497%
7,O=C(CC1CCCCC1)Nc1nnc(-c2ccc3c(c2)CCCC3)o1,-4.33% [at 35 µM]
8,CN1CCC(C(=O)Nc2nnc(-c3ccc4c(c3)OCCO4)o2)CC1,8.1% [at 100 µM]
9,O=C(CSc1nc2c(c(=O)[nH]1)CCCC2)NC1CCCCC1,1.91%
10,Cn1nc(NC(=O)c2ccco2)c2ccccc21,-4.66% [at 100 µM]
11,Cn1cnc(=O)c2ccccc21,11.9%
12,Cc1cc(F)c2cc3c(NC(=O)c4ccco4)nn(C)c3nc2c1,2.86% [at 100 µM]
13,COC(=O)c1ccccc1Nc1cccc(Cl)c1,-12.2%
14,O=C1C(=O)N(Cc2ccccc2Cl)c2ccccc21,-5.25%
15,O=C(Nc1nnc(-c2ccc3c(c2)OCCO3)o1)C1CC1,2.93% [at 100 µM]
16,Cc1cc(F)cc2nc3c(cc12)c(NC(=O)c1ccco1)nn3C,2.47% [at 100 µM]
17,Cc1ccc2cc3c(NC(=O)C4CCCC4)nn(C)c3nc2c1,-8.11%
18,COc1ccc(-c2nnc(NC(=O)C3CCCCC3)o2)cc1,-9.23% [at 100 µM]
19,O=C(Nc1nnc(-c2ccc3c(c2)OCCO3)o1)C1CCC1,5.69% [at 100 µM]

# From PubChem BioAssay AID686928 (Broad Institute, 2013)
